Inconclusive results are not listed. Calls of active or inactive are those of the source.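 Rule for the calls: active = raised CDH13 expression over DMSO controls, judged by fold change in triplicate runs, no set cutoff; inconclusive = doubtful CDH13 rise, criteria not stated; inactive = no rise, falls in expression ignored.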
test: CDH13 Derepression/Induction Secondary Assay for qHTS Assay for Epigenetic Modulators; conditions: H358 cells, CDH13 mRNA qPCR, 72 h; hits give high values
Excerpt: NIH Molecular Libraries Screening Centers Network [MLSCN] NIH Chemical Genomics Center [NCGC] MLSCN Grant: 1 X01 MH079860-01 Assay Provider: Elisabeth D. Martinez, University of Texas SW Medical Center NCGC Assay Overview: This secondary assay characterizes selected actives identified in the qHTS of the Locus Derepression (LDR) assay (PubChem AID 597). The LDR assay detects the derepression of a GFP reporter that is stably integrated in a region of the genome of murine c127i mammary cells that is presumably silenced. Compounds that cause derepression of the locus to express GFP are identified by enumerating GFP positive cells using a laser-scanning microplate cytometer. Selected LDR actives were assayed for the induction of CDH13 gene expression, a gene silenced by methylation of its promoter. Treatment of cells with DNA methyltransferase inhibitors, like 5-azadeoxycytidine, or with HDAC inhibitors, like trichostatin A, induce CDH13 gene expression. Compounds active in this assay may modulate components involved in DNA methylation, histone acetylation or gene transcription.
NCGC Assay Protocol Summary Exponentially growing H358 non-small cell lung cancer cells were treated daily with fresh media containing the indicated concentrations of compounds for 72 hr. Cellular RNA was extracted, quantified, DNAse treated and reverse transcribed. The resulting cDNA was amplified in TaqMan real time quantitative PCR assays (Applied Biosystems) containing validated primers specific for CDH13 (Hs00169908.m1). Reactions were performed on an ABI Prism 7900HT, with an initial 2 min preincubation at 50 C, followed by 10 min at 95 C and then 40 cycles of 95 C for 15 seconds and 60 C for 1 min. GAPDH and 18S ribosomal RNA were used as references. Gene expression was measured by fold-induction over control DMSO-treated samples (36-37 average cycle time). Increases corresponded to at least 2-3 cycle time differences over DMSO controls, which were in the measurable range. Decreases in expression were considered insignificant as measurement of the DMSO samples were at the low limit of detection. Reactions were run in triplicate and error bars represent standard deviations. For further details, see R.L. Johnson, W. Huang, A. Jadhav, C.P. Austin, J. Inglese, E.D. Martinez, A Quantitative High-Throughput Screen Identifies Potential Epigenetic Modulators of Gene Expression, Analytical Biochemistry (2007), doi: 10.1016/j.ab.2007.12.028

Fold change, active:
O=Nc1ccc(O)c2ncccc12 85
CN1CCN(Cc2cc(Cl)c3cccnc3c2O)CC1 10
CC(C)C(=O)NC(c1ccco1)c1ccc2cccnc2c1O (stereo not given) 12
Nc1ncn([C@H]2C[C@H](O)[C@@H](CO)O2)c(=O)n1 9
CC(C)C(=O)NC(c1ccco1)c1cc([N+](=O)[O-])c2cccnc2c1O (stereo not given) 9
CC(/C=C/C(=O)NO)=C\[C@@H](C)C(=O)c1ccc(N(C)C)cc1 256

Fold change, inactive:
CN(C)C(=O)CSc1cccc2cccnc12 1
CCN1CSC(=S)N(CC)C1 1
O=C(CSc1cccc2cccnc12)NCc1ccccc1 2
O=C(CSc1cccc2cccnc12)N1CCCC1 1
